Screens: PubChem BioAssay, several laboratories
Only some compounds are listed: those with a hit (about 3.7% of all), similar ones and a draw of the others.
TIM10 inh: growth inhibitors of TIM10 yeast strain; S. cerevisiae TIM10 strain growth, BacTiter-Glo luminescence, 24 h; inhibition, % at 10 µM; 330,000 tested, 1.4% active;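 active = inhibition of 40% or more at the single tested concentration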;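 also: wild-type TIM10 isogenic control strain grown at permissive 25 °C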
tim10-1 inh: tim10-1 yeast growth inhibition; S. cerevisiae tim10-1 ts strain growth, BacTiter-Glo, 24 h; inhibition, % at 20 µM; 330,000 tested, 2.2% active;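 active = inhibition of at least 40%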;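 also: mutant grown at 25 °C; 0% = DMSO wells with yeast and 100% = wells holding no yeast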
NALP3 yeast inh: NALP3 inhibition in yeast; inhibition, % at 10 µM; AID 2825; 330,000 tested, 0.39% active; Yeast reconstituted NLRP3/ASC/caspase-1, beta-gal luminescence, 24 h;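 active = inhibition of 50% or more; inactive = inhibition below 50%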;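 also: plate controls were induced DMSO wells for no effect and uninduced yeast grown without galactose for full effect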
PfHsp90 yeast 2: inhibits growth of yeast expressing Plasmodium falciparum Hsp90; S. cerevisiae expressing PfHsp90, BacTiter-Glo ATP, 48 h; yeast lacking PDR1 and PDR3 efflux regulators; inhibition, % at 9.4 µM; 310,000 tested, 0.32% active; AID 504621;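 active = every replicate shows inhibition above about 80%, whatever the replicate mean, limit read from the data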;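 also: 0% = DMSO neutral controls and 100% = 20 µM radicicol positive controls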
tim23-1 inh: tim23-1 yeast growth inhibition; 330,000 tested, 1.3% active; inhibition, % at 20 µM; AID 463212; S. cerevisiae tim23-1 growth, BacTiter-Glo luminescence, 24 h;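 active = growth inhibition of the mutant yeast at or above 50%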;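 also: temperature-sensitive mutant grown at 25 °C; plate controls were DMSO-treated mutant yeast for no effect and medium wells lacking yeast for full effect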
tim10 confirm: confirmation of TIM10 yeast growth inhibitors. AID 463215. inhibition, % at 10 µM. shares compounds with TIM10 inh. S. cerevisiae tim10 strain growth, BacTiter-Glo luminescence, 24 h. 4,600 tested, 63% active;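 active = inhibition of yeast growth at or above a set limit in either of two replicates at 10 µM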;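 also: this counterscreen used the strain with wild-type TIM10; 0% = yeast with DMSO and 100% = medium wells lacking yeast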
The depositor's hits bear a star; . = no result shown.

SMILES | TIM10 inh | tim10-1 inh | NALP3 yeast inh | PfHsp90 yeast 2 | tim23-1 inh | tim10 confirm
N#C/C(=C\c1ccc(N2CCOCC2)o1)c1ccccc1 | 23 | 34 | 26 | -25 | 36 | .
COc1cccc(-c2cc(=O)c3cc(NC(=O)c4ccc(N(C)C)cc4)ccc3[nH]2)c1 | 67* | -11 | 13 | . | -3 | -10
O=C(Cn1cnc2ccccc2c1=O)c1ccc2c(c1)OCCO2 | 45* | 26 | 45 | -15 | 50 | 34*
Cc1ccc(CC(=O)Nc2ncc([N+](=O)[O-])s2)cc1 | 36 | 30 | 17 | -1 | 46 | .
CCN1C(=O)[C@H]2[C@H]3CN=C(SCc4ccccc4)N3[C@@](CC)(C(=O)OC)[C@H]2C1=O | -14 | 7 | . | -3 | 38 | .
Cn1c(=O)n(Cc2ccccc2)c(=O)c2c1nc1n2CCCN1C1CCCCC1 | 41* | 33 | -4 | -65 | 18 | 27
Cc1[nH]n(-c2ccc([N+](=O)[O-])cc2)c(=O)c1C=NCCc1c(C)[nH]c2ccccc12 | 45* | 21 | 9 | 5 | 8 | -15
Cc1nn(-c2ccccc2)c(N)c1N=Nc1ccc(Cl)cc1 | 44* | 34 | 20 | 24 | 12 | 32*
CCN1C(=O)/C(=C/c2nc3ccccc3c(=O)[nH]2)c2ccccc21 | . | . | . | 2 | . | .
c1cncc(-c2ccc3ncnc(NCc4cccs4)c3c2)c1 | 14 | 17 | 6 | 5 | 22 | .
CC(C)(C)c1cc(C(c2cccnc2)N2CCN(CCO)CC2)cc(C(C)(C)C)c1O (stereo not drawn) | 41* | 21 | 44 | 105* | 42 | 54*
CCn1c(O)c(C=NCc2cccs2)c(=O)n(CC)c1=S | 42* | 39 | 17 | -26 | 43 | 7
O=C(NCc1nc(-c2ccc(Cl)cc2)no1)c1ccc2c(c1)OCO2 | 43* | -20 | 26 | 0 | 20 | 8
O=C(CCS(=O)(=O)c1ccccc1)N(CCCN1CCOCC1)c1nc2ccc(F)cc2s1 | 56* | 30 | 45 | -4 | 35 | 65*
Cc1nc(-c2cccc(NC(=O)c3cccs3)c2)cs1 | 15 | -3 | 30 | 2 | 33 | .
Cc1nc(N)sc1-c1csc(Nc2ccccn2)n1 | . | . | . | 8 | . | .
O=C(O)c1cc(S(=O)(=O)NC23CC4CC(CC(C4)C2)C3)ccc1Cl | 11 | 3 | 8 | 18 | 9 | .
Cc1ccc(C(=O)O/N=C(\N)c2ccc(Br)cc2)cc1C | 21 | 36 | 31 | -1 | 21 | .
CCn1c2c(c(=N)c3c1CCC3)CCCC2 | 2 | -13 | 6 | . | -8 | .
NNC(=O)c1nc(Cl)c(Cl)c(N)c1Cl | -2 | 0 | 12 | 16 | 18 | .
CCCCC(=O)NC(=S)Nc1ccccc1N1CCCCC1 | 44* | 37 | -21 | -30 | 44 | -33
COc1ccc2c(c1C)CCC(C)(C#N)C2=O (stereo not drawn) | . | . | . | -13 | . | .
COC(=O)C1=C(C)N(c2ccccc2)/C(=C/c2ccco2)C1=O | 22 | 4 | 20 | 3 | 28 | .
CCNC(=S)N/N=C(\C)c1cc2ccccc2o1 | 2 | 19 | 4 | 0 | 22 | .
CN(CC(=O)Nc1ccc(Cl)c(C(F)(F)F)c1)C(=O)c1cccs1 | 15 | 17 | 9 | 22 | 23 | .
SMILES | TIM10 inh | tim10-1 inh | NALP3 yeast inh | PfHsp90 yeast 2 | tim23-1 inh | tim10 confirm
CC(C)(C)c1ccc(/C=N/NC(=S)NC2CCCCC2)cc1 | 96* | 35 | 15 | -21 | 37 | 48*
O=C(COC(=O)CCS(=O)(=O)c1ccc(Cl)cc1)NCCc1ccc(Cl)cc1Cl | -1 | 35 | -10 | 38 | 20 | .
O=C(Nc1cccc(C2OCCCO2)c1)c1cccs1 | 44* | 38 | 13 | 14 | 28 | -5
O=c1c2cc(N3CCOCC3)ccc2[nH]c(=S)n1CCCN1CCN(c2ccccc2F)CC1 | 47* | 26 | 14 | . | 16 | 24*
Cc1cc(C)n(-c2nc3ccccc3nc2N2CCC(C)CC2)n1 | 42* | 25 | 16 | . | 24 | 18
CCN(CC(=O)Nc1c(F)cccc1F)C(=O)/C=C/c1cn(Cc2ccccc2)nc1-c1cccnc1 | -7 | -4 | 1 | 3 | -10 | .
COC(=O)CCS(=O)(=O)c1nc(-c2ccccc2)cc(C(F)(F)F)n1 | 45* | 20 | 31 | 10 | 34 | 31*
O=C(NNC(=S)NC(=O)c1ccccc1[N+](=O)[O-])c1ccccc1 | 17 | 9 | 29 | -24 | 14 | .
COC(=O)Cc1ccc(NC(=S)NCCSc2ccc(C)cc2)cc1 | 55* | 39 | 24 | 8 | 13 | 35*
Cc1c(N=NC2=C(O)CC(C)(C)CC2=O)c(=O)n(-c2ccccc2)n1C | 11 | 9 | 13 | 2 | -2 | .
Cc1ccc(NC(=O)C(C)SCc2nc3sc4c(c3c(=O)[nH]2)CCCC4)nc1 (stereo not drawn) | 6 | 1 | 5 | -42 | 12 | .
Cc1cc(C)n(-c2nc3ccccc3c(=O)n2OCc2ccc(F)cc2)n1 | -4 | 25 | 6 | 9 | 48 | .
O=C(Nc1nc(-c2ccccc2)cs1)C1COc2ccccc2O1 (stereo not drawn) | 41* | 24 | 8 | 12 | 44 | 35*
O=C(CNC(=O)C1CCCCC1)Nc1cc(Cl)cc(Cl)c1 | 41* | 15 | 11 | -137 | 4 | 8
CC(C)C(=O)Nc1ncc(Cc2ccc(Cl)cc2)s1 | 47* | 39 | 16 | -6 | 38 | 34*
CN(Cc1ccccc1)C(=O)CCS(=O)(=O)c1ccc2c(c1)n(C)c(=O)c(=O)n2C | 40* | 14 | 6 | -6 | 7 | -10
COc1cccc(-n2c(-c3ccccc3)c[nH]c2=S)c1 | 12 | -9 | 35 | -10 | 7 | .
COc1ccc(Cn2c(-c3ccc(C)cc3)c[n+]3ccccc23)cc1 | 42* | 37 | 3 | 22 | -3 | 51*
CCN(C(=O)COC(=O)c1cccc(S(=O)(=O)N2CCOCC2)c1)C1CCS(=O)(=O)C1 (stereo not drawn) | -2 | -16 | 8 | -9 | -4 | .
O=[N+]([O-])c1cccc(NN=Nc2ccccc2)c1 | 41* | 38 | -7 | -19 | 42 | 31*
COc1cccc(-c2cc(C(=O)N3CCN(C(=O)c4ccco4)CC3)on2)c1 | 47* | 1 | 6 | -36 | 9 | 9
CCOC(=O)C1=C(C)N(CCCC(=O)O)C(=O)NC1c1ccc(Br)cc1 (stereo not drawn) | 1 | 1 | 7 | . | 9 | .
